According to PubChem BioAssay:
The source made the active and inactive calls.

How the values were obtained:
Albumin (Bos taurus) = Albumin (Bos taurus) (UniProt P02769); test: bovine serum albumin binders on microarray, profiling panel, artefact control for SMM control protein annotation, biochemical, small-molecule microarray, Alexa647 label, 635/667 nm fluorescence (AID 1118); details: BSA-A647 binding, fluorescence 635 nm, higher = more signal;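 also: score merges 667 nm emission intensity and signal-to-noise per printed compound spot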
[1] = small-molecule microarray binders of probe aXIP, primary screen, biochemical, NeuroSMM set, 635/667 nm fluorescence (AID 1119); details: higher = more signal, called active from +8 up or from −8 down;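 also: probe is the protein aXip251-270 applied at 1 µg/mL to compound-printed slides; binding of probe to printed compounds measured as 667 nm fluorescence plus signal to noise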
[2] = small-molecule binders of probe aNOTCH3, primary screen, biochemical, small-molecule microarray, 635/667 nm fluorescence (AID 1120); details: higher = more signal;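 also: probe is a biotin-tagged antibody raised against NOTCH3 rather than NOTCH3 protein; score merges spot fluorescence near 667 nm with spot signal to noise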
[3] = small-molecule binders of probe aNOTCH2, primary screen, biochemical, small-molecule microarray, 635/667 nm fluorescence (AID 1121); details: higher = more signal;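 also: score merges feature fluorescence read at 667 nm with its signal to noise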
[4] = biological target: Carbonic anhydrase 2 (Homo sapiens) (UniProt P00918); test: CAII small-molecule binders, profiling panel, biochemical, small-molecule microarray, Alexa647-labelled CAII (AID 1122); details: CAII-A647 binding fluorescence, higher = more signal
[5] = COS7 lysate on small-molecule microarray, probe aHis, 635 nm (AID 1123); details: COS7 cell lysate, fluorescence, higher = more signal;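 also: z-score combines 667nm fluorescence intensity with signal-to-noise per printed compound spot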
[6] = compound binding in COS7 lysate, probe aLAP1, primary screen, cell lysate, small-molecule microarray (AID 1124); details: probe aLAP1, fluorescence, higher = more signal;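 also: lysate comes from COS7 cells expressing LAP1 and is applied at 0.3 µg/mL; score merges spot fluorescence near 667 nm with signal-to-noise over triplicate slides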
Sam68 (KHDRBS1) = test: Sam68 small-molecule binders, primary screen, biochemical, small-molecule microarray, 635 nm fluorescence (AID 1125); details: small-molecule microarray binding, higher = more signal;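 also: score merges 667 nm channel intensity with signal to noise over triplicate slides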
[7] = tested on: Chordin-like protein 2 (CHRDL2); test: CHRDL2 small-molecule binders, primary screen, biochemical, small-molecule microarray, 635 nm fluorescence (AID 1126); details: small-molecule microarray binding, fluorescence 635 nm; higher = more signal;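 also: printed compound slides probed with Chrdl2 protein at 4 µg/mL for 1 h at 4 C; score merges 667 nm emission intensity with signal to noise over three replicate slides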
[8] = biological target: Concanavalin-A (Canavalia ensiformis) (UniProt P02866); test: ConA small-molecule binders, primary screen, artefact control for SMM control protein annotation, biochemical, small-molecule microarray, Alexa647 label, 635 nm (AID 1127); details: ConA-A647 binding fluorescence, higher = more signal;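 also: z combines 667 nm emission intensity with signal-to-noise across three replicate slides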
Concanavalin-A (Canavalia ensiformis), sequence (P02866 whole entry, looked up): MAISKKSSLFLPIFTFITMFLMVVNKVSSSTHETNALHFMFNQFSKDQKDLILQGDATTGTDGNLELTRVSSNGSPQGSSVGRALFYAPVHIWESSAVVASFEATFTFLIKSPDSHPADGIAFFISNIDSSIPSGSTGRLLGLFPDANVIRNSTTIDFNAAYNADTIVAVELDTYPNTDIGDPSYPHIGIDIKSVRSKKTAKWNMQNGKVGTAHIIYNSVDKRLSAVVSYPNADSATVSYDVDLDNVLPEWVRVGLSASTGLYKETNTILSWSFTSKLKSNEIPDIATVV

Albumin (Bos taurus), sequence (P02769 whole entry, looked up): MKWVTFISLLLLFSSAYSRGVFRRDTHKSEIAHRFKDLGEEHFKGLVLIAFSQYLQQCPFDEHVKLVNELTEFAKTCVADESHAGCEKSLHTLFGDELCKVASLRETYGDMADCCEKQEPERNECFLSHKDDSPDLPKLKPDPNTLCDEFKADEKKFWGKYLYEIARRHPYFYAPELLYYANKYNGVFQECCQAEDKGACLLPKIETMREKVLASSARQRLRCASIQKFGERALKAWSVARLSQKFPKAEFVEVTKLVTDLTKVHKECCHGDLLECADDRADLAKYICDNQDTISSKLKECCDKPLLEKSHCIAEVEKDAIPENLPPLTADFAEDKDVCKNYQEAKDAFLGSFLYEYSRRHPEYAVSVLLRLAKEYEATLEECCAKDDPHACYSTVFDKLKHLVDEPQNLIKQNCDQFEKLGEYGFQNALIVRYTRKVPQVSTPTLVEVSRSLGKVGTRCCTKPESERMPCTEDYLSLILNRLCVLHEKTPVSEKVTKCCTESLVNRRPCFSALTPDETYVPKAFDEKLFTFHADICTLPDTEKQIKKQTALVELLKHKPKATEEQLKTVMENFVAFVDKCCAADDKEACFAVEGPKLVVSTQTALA

| Compound | composite z-score (Albumin (Bos taurus)) | composite Z-score [1] | composite z-score [2] | composite z-score [3] | composite z-score [4] | composite z-score [5] | composite z-score [6] | composite z-score (Sam68 (KHDRBS1)) | composite z-score [7] | composite z-score [8] |
| --- | --- | --- | --- | --- | --- | --- | --- | --- | --- | --- |
| COc1ccc([Si](C)(C)[C@H]2[C@H](CC(=O)N(CCO)Cc3ccccc3)O[C@@]3(C(=O)N(C)c4ccccc43)[C@@H]2C)cc1 | 0.748 | -0.0798 (inactive) | 0.0833 | -0.155 | 0.384 | 0.136 | 0.177 | 1.05 | 1.21 | 0.664 |
| CC(c1ccccc1)C(O)C1C=CC2C(=O)N(C)C(=O)C2N1N(c1ccccc1)c1ccccc1 (stereo not given) | 0.867 | 0.543 (inactive) | 0.207 | 0.0605 | 0.507 | 1.57 | 0.19 | 0.431 | -0.852 | -0.597 |
| Cc1ccc(S(=O)(=O)c2cc3oc2CC[C@@H](CO)NC(=O)N(C)Cc2cn(nn2)C[C@H](Cc2ccccc2)NC3=O)cc1 | 0.811 | 0.222 (inactive) | -0.0006 | -0.145 | 0.581 | 0.682 | 0.192 | 0.476 | -0.479 | 0.894 |
| CCCC=C(CCC)[C@@H](NC(=O)c1ccc(C(F)(F)F)cc1)c1ccccc1 | -0.0332 | 0.0895 (inactive) | 0.191 | -0.0007 | 0.104 | 1.29 | -0.805 | 0.989 | -0.815 | 0.483 |
| C=CCNC(=O)[C@@H]1[C@H]2C(=O)O[C@H](c3ccccc3)[C@H](c3ccccc3)N2[C@H](c2ccc(OCCO)cc2)[C@@]12C(=O)N(C(=O)OCCOC)c1ccc(C#CC3(O)CCCCCC3)cc12 | 0.801 | 1.7 (inactive) | 0.353 | -0.0502 | 0.572 | 1.5 | 0.568 | 1.3 | -0.0335 | 1.07 |
| COCCCNC(=O)[C@@H]1c2ccccc2C(=O)N(CC23CC4CC(CC(C4)C2)C3)[C@H]1c1ccc(CO)cc1 | -0.507 | 0.309 (inactive) | 0.28 | -0.0232 | 0.449 | 1.34 | 0.334 | 1.27 | -0.0949 | -0.171 |
| CCCCO[C@H]1C[C@H]2C(Br)=C[C@@]1(CO)C(=O)[C@]21CO1 | -1.23 | -0.442 (inactive) | -0.0647 | -0.201 | -0.548 | 0.124 | -0.139 | 0.362 | 0.569 | 0.153 |
| CC/C=C/C(=O)N(C[C@@H]1CCCO1)[C@@H]1CC(C(=O)NCCO)=C[C@H](Oc2c(I)cc(CO)cc2OC)[C@H]1O | 0.74 | 0.465 (inactive) | 0.0208 | -0.103 | 0.721 | 1.42 | 0.739 | 0.787 | -0.355 | -0.629 |
| O=C1c2ccccc2[C@](Cc2ccccc2I)(C(=O)NCC(F)(F)F)[C@H](c2ccc(CO)cc2)N1Cc1ccccc1C(F)(F)F | 0.89 | 0.34 (inactive) | -0.099 | -0.175 | 0.411 | 1.58 | 0.494 | 1.32 | -0.324 | 0.609 |
| C[C@]1(C(=O)NCCN2CCOCC2)c2ccccc2C(=O)N(Cc2ccccc2)[C@H]1c1ccc(CO)cc1 | -0.0435 | -0.61 (inactive) | -0.257 | -0.154 | 0.733 | 0.652 | 0.389 | -0.791 | -0.479 | 0.657 |
| O=C1O[C@H](c2ccccc2)[C@H](c2ccccc2)N2[C@H]1[C@@H](C(=O)Nc1nc3ccccc3s1)[C@]1(C(=O)Nc3ccc(C#CC4=CCCCC4)cc31)[C@H]2c1ccccc1OCCO | 0.581 | 0.329 (inactive) | 0.0452 | -0.14 | 0.23 | 0.834 | -0.189 | 1.3 | 0.497 | 1 |
| CC(C)=C1C(=O)C(c2ccccc2)=C2CN3C(=O)N(CCc4ccccc4)C(=O)[C@]3(Cc3ccccc3)[C@H]21 | 0.0673 | 0.548 (inactive) | -0.0209 | 0.224 | 0.204 | 0.572 | -0.14 | -1.59 | -2.04 | -1.18 |
